Data on 40 molecules can be found in PubChem BioAssay (EPA / NIEHS).

Calls of active or inactive are those of the source. The calls were made as follows: active = hit-call score of the fitted dose curve at least 0.9, where 1 is the maximum; inactive = score below 0.9.

Read-out in this assay: Epidermal growth factor receptor (EGFR), EGFR (gene 1956)
Description: BSK_hDFCGF_EGFR: BioMAP Diversity Plus: hDFCGF Assay for Epidermal growth factor receptor (EGFR) Biomarker Activity (AID 2283057). The note with it: primary human foreskin fibroblasts; actives raise or lower the signal. The method, then: BSK_hDFCGF is a cell-based, multiplexed-readout assay that uses foreskin fibroblast, a human skin primary cell, with measurements taken at 24 hours after chemical dosing in a 96-well plate.BSK_hDFCGF_EGFR is an assay component measured in the BSK_hDFCGF assay. It measures EGFR antibody related to regulation of gene expression using ELISA technology.Data from the assay component BSK_hDFCGF_EGFR was analyzed into 1 assay endpoint. This assay endpoint, BSK_hDFCGF_EGFR, was analyzed with bidirectional fitting relative to DMSO as the negative control and baseline of activity. Using a type of binding reporter, gain or loss-of-signal activity can be used to understand changes in the signaling as they relate to the gene EGFR. Furthermore, this assay endpoint can be referred to as a primary readout, because this assay has produced multiple assay endpoints where this one serves a signaling function. To generalize the intended target to other relatable targets, this assay endpoint is annotated to the kinase intended target family, where the subfamily is receptor tyrosine kinase.
The levels of cell surface (or secreted, indicated by the prefix "s") biomarker endpoints were measured by ELISA. Overt cytotoxicity to cells in confluent adherent cultures (all systems other than the BT system) was assessed by measuring total protein levels using sulforhodamine B (SRB) staining in parallel cultures at the time of biomarker measurements, indicated as SRB endpoints. For proliferation assays for adherent cell types, individual cell types are cultured at sub-confluence and relative cell numbers quantified by SRB staining at time points optimized for each system (48 h: 3C and CASM3C systems; 72 h: BT and HDF3CGF systems; 96 h: SAg system). SRB was performed by staining cells with 0.1% SRB after fixation with 10% TCA and reading wells at 560 nm.Viability and proliferation of PBMC (T cells) was quantified by Alamar Blue reduction for the SAg and BT systems. For PBMC viability (referred to as PBMC Cytotoxicity within the assay endpoint names), cells were plated (75,000/well in a 96-well plate) and then chemical samples added for 1 h before addition of activators, SEB and TSST-1 (20 ng/mL final concentration each). Cells were incubated for 90 h. Then, Alamar Blue (20 uL/well) (Invitrogen, Cat DAL1100) was added for 6 h, and the plates were read with a fluorescence microplate reader at 546/580 nm (excitation/emission). For PBMC proliferation, cells were plated and activated as above but incubated for only 16 h prior to addition of Alamar Blue. Plates were read after 6 h.
Turning to `COc1cc(-c2nc(NC(=O)c3cc4cc(C)cc(C)c4n3CC(=O)O)sc2CCC2CCCCC2)c(OC)cc1Cl`, the outcome was inactive.

Take `O=C(O)Cc1ccccc1Nc1c(Cl)cccc1Cl`: the outcome was inactive.

For the molecule `CCCCCCCCCCCCCO`, the outcome was inactive.

Consider `Nc1ccc(S(=O)(=O)c2ccc(N)cc2)cc1`, for which the outcome was inactive.

With `Clc1cc(Cl)c(Cl)cc1Cl`, the outcome was inactive.

Turning to `Cc1cccc(Nc2cc(Cl)nc(SCC(=O)O)n2)c1C`, the outcome was inactive.

For `COc1ccc2c(c1)c(CC(=O)O)c(C)n2C(=O)c1ccc(Cl)cc1`, the result was inactive.

As to `CCCc1cc(=O)[nH]c(=S)[nH]1`, the result was inactive.

By AC50 is commonly meant the concentration giving half of the maximal activity seen. Take `CN[C@H]1CC[C@@H](c2ccc(Cl)c(Cl)c2)c2ccc(S(N)(=O)=O)cc21`: the AC50 is 32.7 µM (active).

In the case of `NCCO`, the result was inactive.

`CCCCN(CCCC)CCCC`: the outcome was inactive.

Consider `CCCCOC(=O)CCCCCCCCC(=O)OCCCC`, for which the outcome was inactive.

As for `C=CCOC(=O)c1ccccc1C(=O)OCC=C`, the outcome was inactive.

For the molecule `Cc1nc(-c2ccc3c(c2)CCN(CCC2CCC(NC(=O)/C=C/c4ccc(F)cc4)CC2)CC3)no1` (stereo not given), the outcome was inactive.

On to `COc1cc(S(=O)(=O)O)c(C)cc1N=Nc1c(O)ccc2cc(S(=O)(=O)O)ccc12`, for which the result was inactive.

`O=C(O)CCCCC(=O)O`: the result was inactive.

Consider `CC1(C)NC(=O)NC1=O`, for which the outcome was inactive.

For the molecule `Cc1oc(-c2ccccc2)nc1CCOc1cccc2c1ccn2CCC(=O)O`, the outcome was inactive.

`CCCCCC(=O)O`: the outcome was inactive.

For the molecule `Cc1c(C(=O)O)c(O)cc2c1C(=O)c1c(O)c([C@@H]3O[C@H](CO)[C@@H](O)[C@H](O)[C@H]3O)c(O)c(O)c1C2=O`, the result was inactive.

As to `CCCCCCCCCCO`, the outcome was inactive.

Regarding `Cc1cc(NC(=O)C(=O)O)cc(C)c1Oc1ccc(O)c2c1CCC2`, the result was inactive.

With `Nc1nc(N)c2nc(CNc3ccc(C(=O)N[C@@H](CCC(=O)O)C(=O)O)cc3)cnc2n1`, the result was inactive.

Turning to `CCCCCCCCCCCC(=O)OC`, the outcome was inactive.

On to `Cc1cc(=O)[nH]c(=S)[nH]1`, for which the result was inactive.

Turning to `CC(=O)C(C)=CC1C(C)=CCCC1(C)C` (stereo not given), the result was inactive.

Take `CC(=O)Oc1ccccc1C(=O)O`: the result was inactive.

Consider `COCCOC[C@H](CC1(C(=O)NC2CCC(C(=O)O)CC2)CCCC1)C(=O)Oc1ccc2c(c1)CCC2` (stereo not given in full), for which the outcome was inactive.

As to `CCCCCCCC=O`, the outcome was inactive.

As to `Nc1ccccc1N`, the result was inactive.

`CCCCCCC(=O)OCC`: the result was inactive.

For `OC[C@@H](O)[C@@H](O)[C@H](O)[C@H](O)CO`, the outcome was inactive.

Consider `CC(=O)OC/C=C(\C)CCC=C(C)C`, for which the result was inactive.

As to `CCOc1ccc2c(c1)C(C)=CC(C)(C)N2`, the result was inactive.

Take `CN1CCCC1=O`: the result was inactive.

On to `Cc1cccc([N+](=O)[O-])c1C`, for which the result was inactive.

With `COC(=O)c1ccc(O)cc1`, the result was inactive.

As for `CC(C)c1ccc(C(=O)N=C(N)N)cc1S(C)(=O)=O`, the result was inactive.

Turning to `FC(F)(F)C(F)(F)C(F)(F)C(F)(F)C(F)(F)C(F)(F)CCI`, the outcome was inactive.

Take `CCCCCCCCCCCCCCCCCC(=O)O`: the result was inactive.
